This note sets out measurements from PubChem BioAssay AID2685 (National Center for Advancing Translational Sciences (NCATS), 2010).

Among all 320,000 compounds or so, about 2,100 (0.66%) were called active. Another 53% or so got no clear call; they are omitted. Calls come from the whole dose curve; as a rule, active = well fitted inhibition curve with a large enough effect in the signal ratio, with a control signal flat (not every such curve was filed as active); inconclusive = small, poorly fitted or top-dose-only effect, or effect the other way, or a change in a side signal; inactive = flat fitted curve, though single readings scatter; the % refers to the signal ratio. Only a selection was taken, and actives are over-represented in it overall.
Potency is the fitted concentration of half-maximal effect.

The assay is described as follows: qHTS Assay for Lipid Storage Modulators in Drosophila S3 Cells.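 For cell number change: cells counted by Cell Tracker Red CMTPX staining in the red channel.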 For lipid storage change, negative = inhibition: % is set by controls: 0 for no effect and ±100 for the full control effect. The following applies: BODIPY lipid droplet fluorescence, 18-24 h, cells fed with added oleic acid; cell number change: measured here: cell count max response; series mostly up to 46.1 µM; lipid storage change, negative = inhibition: at the top concentration. The method, boiled down: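 Drosophila S3 cells loaded with oleic acid (400 uM, as added) and compounds at several concentrations; lipid droplets imaged by 488-nm laser-scanning cytometry, 500–530 nm intensity and object ratio to cell channel. Percent activity normalized to 20 uM Triacsin C.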
Consider `COc1ccc(-c2nnc(-c3ccc(Br)o3)o2)cc1OC`, for which the “lipid storage change, negative = inhibition” value was 21.7% (inactive) and the cell number change came to 2.37%. In the case of `O=C(NNc1cccc(Cl)n1)Nc1ccc(Cl)cc1`, the “lipid storage change, negative = inhibition” value was 17.2% (inactive) and the cell number change is -10.7%. In the case of `O=C(NC1CCCCC1)c1cccnc1C(=O)O`, the “lipid storage change, negative = inhibition” value was -6.71% (inactive) and the cell number change came out at -11.4%.

`CC(C)(C)c1cc(C(=O)NNc2cc(C(F)(F)F)ccc2Cl)n(Cc2ccccc2)n1`: the Potency is 25.9 µM (active) and the cell number change was -27.1%. With `O=[N+]([O-])c1ccc(-c2nc(-c3cccs3)c(-c3cccs3)[nH]2)cc1`, the Potency is 23.1 µM (active) and the cell number change is 7.44%. For `CC(=O)NC1=NN(C(C)=O)C(C)(CS(=O)(=O)c2ccc(Cl)cc2)S1` (stereo unspecified), the “lipid storage change, negative = inhibition” value is 5.98% (inactive) and the cell number change is -3.99%. As to `CCSc1nsc(NC(=O)Nc2ccc(F)cc2F)n1`, the call was inactive. As to `Cc1occc1C(=O)N1CCN(c2ccc(Cl)c(Cl)c2)CC1`, the result was inactive.

On to `COc1ccc(NS(=O)(=O)c2ccc3nc(COc4ccc5ccccc5c4)[nH]c3c2)cc1`, for which the Potency was 23.1 µM (active) and the cell number change was -9.6%. Regarding `Cc1c(C#N)sc(C(N)=O)c1C`, the “lipid storage change, negative = inhibition” value was -3.02% (inactive) and the cell number change was 10.5%. The like results for `COCC(C)NC(=O)C(C)N1c2cccc3cccc(c23)S1(=O)=O` (stereo unspecified) were, in that order, -19% (inactive) and 3.31%.

As for `CCOC(=O)[C@@H]1[C@H]2COc3ccccc3[C@H]2N2C(=O)N(c3ccc(C(F)(F)F)cc3)C(=O)[C@]12C`, the Potency is 1.46 µM (active) and the cell number change is 21.9%. With `COc1ccc(C(=O)NCC(=O)O)cc1`, the Potency was 16.4 µM (active) and the cell number change is -3.91%. The like results for `CCC1CN(C(=O)N2CCC(C(=O)NCCc3ccc(OC)cc3OC)CC2)c2ccccc2O1` (stereo unspecified) were, in that order, 5.17 µM (active) and 1.47%.

Regarding `Cc1ccc(COc2cccc(/C=N/NC(=O)c3nnn(-c4nonc4N)c3C)c2)cc1`, the Potency is 20.6 µM (active) and the cell number change is 50%. For `Cc1ccc(Sc2ncccc2[N+](=O)[O-])cc1`, the “lipid storage change, negative = inhibition” value is -8.13% (inactive) and the cell number change was -12.8%. For `O=C(O)CCC(=O)N1CCc2cc(S(=O)(=O)NCc3ccc(Cl)cc3)ccc21`, the “lipid storage change, negative = inhibition” value was 2.28% (inactive). Consider `Cc1ccc(NNC(N)=S)cc1Cl`, for which the “lipid storage change, negative = inhibition” value was 10.3% (inactive) and the cell number change was 18.1%. For `O=C(O)CCCN1C(=O)/C(=C/c2ccncc2)SC1=S` the same measures were -1.54% (inactive) and -13%. On to `N#Cc1cc2c(nc1Cl)CCC2`, for which the “lipid storage change, negative = inhibition” value is 16.3% (inactive) and the cell number change was 0.397%. `O=c1c2cnn(-c3ccccc3)c2ncn1Cc1ccco1`: the Potency is 32.6 µM (active) and the cell number change was 1.65%. For `Cc1ccc(NS(=O)(=O)c2ccc(-c3ccc(=O)[nH]n3)o2)c(C)c1`, the “lipid storage change, negative = inhibition” value was -11.7% (inactive) and the cell number change was found to be 3.54%. As to `COc1ccc(CCNC(=O)c2ccc(=O)[nH]c2)cc1OC`, the “lipid storage change, negative = inhibition” value is 6.46% (inactive) and the cell number change was 10.1%. As for `CCOc1ccc(NC(=O)COc2ccc3c(c2)CCC3)cc1OC`, the “lipid storage change, negative = inhibition” value is 0.757% (inactive) and the cell number change was -12.3%. `COC(=O)c1ccc2c(=O)n(CCCCCC(=O)O)c(=S)[nH]c2c1`: the “lipid storage change, negative = inhibition” value was 5.22% (inactive) and the cell number change amounted to 9.06%.

Turning to `CCc1cc(C(=O)N2CCN(S(=O)(=O)c3ccc(Cl)cc3)CC2)sc1C`, the Potency is 11.6 µM (active) and the cell number change is 6.97%. For `CCc1ccc(NC(=O)CN2C(=O)CC(C)S(=O)(=O)c3ccccc32)cc1` (stereo unspecified) the same measures were 20.6 µM (active) and 4.2%. With `COc1cc(CN2CCN(C(c3ccccc3)c3ccccc3)CC2)cc(OC)c1OC`, the “lipid storage change, negative = inhibition” value was 21.4% (inactive) and the cell number change was 6.8%. In the case of `NC(=O)c1ccc(NC(=O)COC(=O)/C=C/c2ccc3c(c2)OCO3)cc1`, the “lipid storage change, negative = inhibition” value is -1.6% (inactive) and the cell number change was 9.72%. With `CCOC(=O)c1c(-c2ccccc2)csc1NC(=O)/C(C#N)=C/c1ccc(OC)c(OC)c1`, the outcome was inactive and the cell number change turned out to be -0.159%.

For `COc1cc2c(cc1OC)CN(C(=S)Nc1ccc(C)cc1C)CC2`, the “lipid storage change, negative = inhibition” value is -12.4% (inactive) and the cell number change is -5.84%.

Take `O=C(NCc1cccnc1)c1ccc(Cl)c(S(=O)(=O)N2CCOCC2)c1`: the outcome was inactive and the cell number change is -4.25%. With `CCOc1ccccc1NC(=O)CSc1n[nH]c(N)n1`, the call was inactive and the cell number change was 13.9%.

For `O=C(CCC(=O)OC(C(=O)c1ccccc1)c1ccccc1)Nc1ccccc1` (stereo unspecified), the Potency was 0.731 µM (active) and the cell number change is -23.6%. For the compound `CCC(O)C1CCN(C(=O)c2cc(COc3ccc4ncccc4c3)on2)CC1` (stereo unspecified), the compound was classed as inactive.

For `Cc1ccc(CNC(=O)C2(C)Oc3ccccc3NC2=O)cc1` (stereo unspecified), the “lipid storage change, negative = inhibition” value was 18.2% (inactive) and the cell number change is -6.1%. For `CCN(CC)S(=O)(=O)c1ccc(/C=C/C(=O)OCC(=O)Nc2cccc3ccccc23)cc1` the same measures were 7.73% (inactive) and 15.5%.

As to `O=C(c1c(F)cccc1F)N(C1CCCCC1)C1CCCCC1`, the compound was classed as inactive and the cell number change came out at -23%. Consider `CN(CCc1ccccn1)Cc1ccc(Cl)c(Cl)c1`, for which the outcome was inactive and the cell number change stood at -4.68%.

As for `COc1ccc(/C=C2/C(=N)N3C(=NC2=O)Sc2cc(S(C)(=O)=O)ccc23)cc1OC`, the “lipid storage change, negative = inhibition” value was -5.29% (inactive) and the cell number change was 20.5%.

As to `Nn1cc(-c2ccccc2)nc1SCC(=O)NCCN1C(=O)CSC1=O`, the “lipid storage change, negative = inhibition” value was 3.23% (inactive) and the cell number change is -20.3%. In the case of `Cc1cc(C)c(S(=O)(=O)NCCCn2ccnc2)cc1C`, the “lipid storage change, negative = inhibition” value is 10.5% (inactive) and the cell number change was 4.74%. For `CCCN(c1ccccc1C(=O)O)S(=O)(=O)c1ccc2c(c1)n(C)c(=O)n2C` the same measures were 7.64% (inactive) and 4.38%.

With `COc1cc(NC(=O)c2ccccc2)c(OC)cc1NC(C)=O`, the compound was called inactive and the cell number change came to -0.51%.

On to `CNC(=O)C(=O)Nc1nc(C23CC4CC(CC(C4)C2)C3)cs1`, for which the “lipid storage change, negative = inhibition” value is 0.543% (inactive). Regarding `CC(C)Cn1c(CCNC(=O)c2ccco2)nc2ccccc21`, the Potency was 3.66 µM (active). Consider `Cc1nnc(N/N=C/c2ccco2)n1N`, for which the “lipid storage change, negative = inhibition” value was -2.72% (inactive) and the cell number change came to -14%. The like results for `C=CCn1c(O)c(C=Nc2ccc(Cc3ccncc3)cc2)c(=O)[nH]c1=S` were, in that order, 11.8% (inactive) and 1.96%. For `O/N=C1\CCCc2c1nc(-c1ccccc1F)n2O`, the result was inactive.
